According to PubChem BioAssay (EPA / NIEHS):
Where “and” joins values, the source holds several entries; their conditions need not be identical. Equal entries are not always repeated. Inconclusive results are not listed. The source holds several records for some structures; these can differ, active in one and inactive in another. Calls of active or inactive are those of the source. How the source made its calls, unless noted: active means hit-call score of the fitted dose curve at least 0.9, where 1 is the maximum; inconclusive means response in the unintended direction; inactive means score below 0.9.

Tests used:
[1] = BSK_4H_Eotaxin3: BioMAP Diversity Plus: 4H Assay for Eotaxin 3 Biomarker Activity (AID 2283000; active means hit-call score of the fitted dose curve at least 0.9, where 1 is the maximum; inactive means score below 0.9); conditions: primary human endothelial cells (HUVEC); actives raise or lower the signal
Outline: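 Eotaxin-3 (CCL26) levels were measured by ELISA in HUVEC primary cultures 24 h post-dosing. Gain or loss of signal was fitted in both directions, with DMSO serving as baseline and negative control.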

[2] = molecular target: human Peroxisome Proliferator-activated Receptor delta (PPARd), PPARD (gene 5467) (UniProt Q03181); experiment: ATG_PPARd_TRANS: Attagene TRANS-FACTORIAL HepG2 Assay for human Peroxisome Proliferator-activated Receptor delta (PPARd) (AID 2283002)
Outline: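 HepG2 cells transiently transfected with GAL4-UAS multiplexed reporter units driven by exogenous chimeric NR-GAL4 proteins; 24 h compound exposure. Reporter mRNA measured by RT-PCR, 6-FAM primer extension, HpaI digestion and capillary electrophoresis; gain of signal fitted relative to DMSO.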

[3] = read-out: Intercellular Adhesion Molecule 1 (ICAM1), ICAM1 (gene 3383); experiment: BSK_3C_ICAM1: BioMAP Diversity Plus: 3C Assay for Intercellular Adhesion Molecule 1 (ICAM1) Biomarker Activity (AID 2283003; active means hit-call score of the fitted dose curve at least 0.9, where 1 is the maximum; inactive means score below 0.9); conditions: primary human endothelial cells (HUVEC); actives raise or lower the signal
Outline: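 Primary human umbilical vein endothelial cells in the BioMAP 3C system were exposed to chemicals for 24 h, then ICAM-1 was quantified by ELISA. Activity was fitted bidirectionally against the DMSO negative control baseline.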

[4] = molecular target: human Retinoic Acid Receptor beta (RARb), RARB (gene 5915) (UniProt P10826); experiment: ATG_RARb_TRANS: Attagene TRANS-FACTORIAL HepG2 Assay for human Retinoic Acid Receptor beta (AID 2283004)
Outline: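 HepG2 cells were transiently transfected with GAL4-UAS reporter units that report activity of exogenous chimeric NR-Gal4 proteins, then exposed to compound for 24 h. Reporter mRNA was quantified by RT-PCR with capillary electrophoresis fluorescence, as gain of signal over DMSO.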

[5] = molecular target: Retinoic acid receptor alpha (Homo sapiens) (UniProt P10276); experiment: ATG_RARa_TRANS: Attagene TRANS-FACTORIAL HepG2 Assay for human Retinoic Acid Receptor alpha (RARa) (AID 2283005)
Outline: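 HepG2 transiently transfected with multiplex GAL4-UAS reporter units including a human RARa–GAL4 chimera; 24 h compound exposure. Reporter mRNA quantified by RT-PCR, 6-FAM labeling and capillary electrophoresis; gain of signal versus DMSO.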

[6] = BSK_3C_Proliferation: Cell Proliferation Assessment in the BioMAP Diversity Plus: 3C Assay (AID 2283006; active means hit-call score of the fitted dose curve at least 0.9, where 1 is the maximum; inactive means score below 0.9;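 on AC50: potency may reflect either rise or fall in cell number versus DMSO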); conditions: primary human endothelial cells (HUVEC)
Outline: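 Human umbilical vein endothelial cells were grown sub-confluent and exposed to chemical for 48 h, then fixed with 10% TCA and stained with 0.1% sulforhodamine B; absorbance at 560 nm gave relative cell number, fitted bidirectionally against DMSO baseline.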

[7] = molecular target: Peroxisome proliferator-activated receptor gamma (Homo sapiens) (UniProt P37231); experiment: ATG_PPARg_TRANS: Attagene TRANS-FACTORIAL HepG2 Assay for human Peroxisome Proliferator-activated Receptor-gamma (PPARg) (AID 2283007)
Outline: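 Gain-of-signal endpoint relative to DMSO, derived from reporter mRNA levels quantified by RT-PCR and capillary electrophoresis. Cells were HepG2 transiently expressing a chimeric NR-Gal4 construct with GAL4-UAS reporters, exposed to chemicals for 24 h.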

[8] = molecular target: Nuclear receptor subfamily 1 group I member 2 (Homo sapiens) (UniProt O75469); experiment: ATG_PXR_TRANS: Attagene TRANS-FACTORIAL HepG2 Assay for human Pregnane X Receptor (PXR) (AID 2283008)
Outline: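 HepG2 cells transiently transfected with GAL4-UAS reporter units and PXR-Gal4 chimera, exposed 24 h. Reporter mRNA quantified by RT-PCR, fluorescent labelling, HpaI digestion and capillary electrophoresis; gain of signal vs DMSO.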

[9] = molecular target: human Peroxisome Proliferator-activated Receptor alpha (PPARa), PPARA (gene 5465) (UniProt Q07869); experiment: ATG_PPARa_TRANS: Attagene TRANS-FACTORIAL HepG2 Assay for human Peroxisome Proliferator-activated Receptor alpha (PPARa) (AID 2283001)
Outline: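 Measures transcriptional activity of an exogenous chimeric PPARa-Gal4 protein in transiently transfected HepG2 cells after 24 h dosing. Reporter mRNA quantified via RT-PCR and capillary electrophoresis; DMSO served as negative control.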

Measured: AC50

Chain of Nuclear receptor subfamily 1 group I member 2 (Homo sapiens) (O75469 whole entry, looked up, the tested form may be a part): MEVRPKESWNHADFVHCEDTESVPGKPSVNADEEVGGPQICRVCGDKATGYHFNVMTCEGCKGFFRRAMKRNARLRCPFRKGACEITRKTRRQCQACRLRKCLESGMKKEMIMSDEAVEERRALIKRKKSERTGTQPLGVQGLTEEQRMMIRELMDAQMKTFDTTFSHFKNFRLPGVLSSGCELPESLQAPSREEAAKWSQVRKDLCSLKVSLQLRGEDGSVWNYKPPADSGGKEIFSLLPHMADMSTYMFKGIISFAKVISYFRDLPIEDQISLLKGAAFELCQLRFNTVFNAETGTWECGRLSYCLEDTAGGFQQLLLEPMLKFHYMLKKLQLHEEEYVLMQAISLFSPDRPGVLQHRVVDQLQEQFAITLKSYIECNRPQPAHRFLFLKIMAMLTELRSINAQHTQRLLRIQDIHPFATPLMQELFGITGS
Chain of human Peroxisome Proliferator-activated Receptor alpha (PPARa), PPARA (gene 5465) (Q07869 whole entry, looked up, the tested form may be a part): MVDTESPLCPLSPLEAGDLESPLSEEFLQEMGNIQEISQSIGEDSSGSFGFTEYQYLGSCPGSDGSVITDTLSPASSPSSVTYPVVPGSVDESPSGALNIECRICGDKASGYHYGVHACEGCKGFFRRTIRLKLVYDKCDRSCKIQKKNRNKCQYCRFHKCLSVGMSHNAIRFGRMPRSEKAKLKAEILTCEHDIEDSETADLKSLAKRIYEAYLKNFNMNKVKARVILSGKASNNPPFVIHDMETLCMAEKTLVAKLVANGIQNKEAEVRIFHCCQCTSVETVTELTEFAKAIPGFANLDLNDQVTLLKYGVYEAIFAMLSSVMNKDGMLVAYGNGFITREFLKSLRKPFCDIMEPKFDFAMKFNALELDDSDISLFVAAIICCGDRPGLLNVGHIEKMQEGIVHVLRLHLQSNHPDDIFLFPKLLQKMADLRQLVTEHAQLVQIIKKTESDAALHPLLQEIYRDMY
Chain of Peroxisome proliferator-activated receptor gamma (Homo sapiens) (P37231 whole entry, looked up, the tested form may be a part): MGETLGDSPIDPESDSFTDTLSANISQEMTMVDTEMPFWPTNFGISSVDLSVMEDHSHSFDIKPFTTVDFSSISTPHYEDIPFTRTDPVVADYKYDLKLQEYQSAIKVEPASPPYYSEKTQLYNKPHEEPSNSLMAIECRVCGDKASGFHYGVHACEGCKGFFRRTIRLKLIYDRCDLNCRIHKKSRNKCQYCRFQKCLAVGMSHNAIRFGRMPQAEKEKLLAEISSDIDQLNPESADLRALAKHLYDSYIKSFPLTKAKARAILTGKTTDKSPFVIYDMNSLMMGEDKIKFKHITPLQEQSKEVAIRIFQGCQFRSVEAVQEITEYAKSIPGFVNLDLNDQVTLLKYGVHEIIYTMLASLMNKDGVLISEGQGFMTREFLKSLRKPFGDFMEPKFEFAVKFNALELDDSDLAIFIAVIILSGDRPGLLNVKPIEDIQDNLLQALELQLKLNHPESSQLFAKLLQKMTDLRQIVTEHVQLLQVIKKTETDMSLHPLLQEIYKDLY
Chain of human Peroxisome Proliferator-activated Receptor delta (PPARd), PPARD (gene 5467) (Q03181 whole entry, looked up, the tested form may be a part): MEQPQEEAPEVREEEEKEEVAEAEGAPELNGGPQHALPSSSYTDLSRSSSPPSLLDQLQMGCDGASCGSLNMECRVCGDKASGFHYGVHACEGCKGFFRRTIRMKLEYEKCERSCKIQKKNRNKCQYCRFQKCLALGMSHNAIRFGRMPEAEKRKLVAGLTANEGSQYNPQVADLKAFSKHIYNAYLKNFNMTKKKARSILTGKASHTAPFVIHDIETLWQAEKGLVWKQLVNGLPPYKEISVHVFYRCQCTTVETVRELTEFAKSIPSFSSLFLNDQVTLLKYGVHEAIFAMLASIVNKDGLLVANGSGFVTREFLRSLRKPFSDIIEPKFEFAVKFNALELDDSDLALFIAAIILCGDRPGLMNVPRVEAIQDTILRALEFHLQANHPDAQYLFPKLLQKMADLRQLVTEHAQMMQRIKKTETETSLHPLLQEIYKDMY
Chain of human Retinoic Acid Receptor beta (RARb), RARB (gene 5915) (P10826 whole entry, looked up, the tested form may be a part): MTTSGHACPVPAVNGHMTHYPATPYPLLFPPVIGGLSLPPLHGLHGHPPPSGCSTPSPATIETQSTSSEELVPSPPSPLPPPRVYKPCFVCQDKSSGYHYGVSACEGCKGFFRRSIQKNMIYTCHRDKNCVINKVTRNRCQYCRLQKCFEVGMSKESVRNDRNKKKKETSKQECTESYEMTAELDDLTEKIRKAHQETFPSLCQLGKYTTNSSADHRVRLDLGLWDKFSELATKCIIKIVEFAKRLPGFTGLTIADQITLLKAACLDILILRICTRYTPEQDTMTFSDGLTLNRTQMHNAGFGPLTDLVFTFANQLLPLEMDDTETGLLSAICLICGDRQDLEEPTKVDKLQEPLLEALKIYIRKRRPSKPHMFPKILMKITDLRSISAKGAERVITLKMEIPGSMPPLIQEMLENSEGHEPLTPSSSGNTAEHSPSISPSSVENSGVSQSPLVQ
Chain of Retinoic acid receptor alpha (Homo sapiens) (P10276 whole entry, looked up, the tested form may be a part): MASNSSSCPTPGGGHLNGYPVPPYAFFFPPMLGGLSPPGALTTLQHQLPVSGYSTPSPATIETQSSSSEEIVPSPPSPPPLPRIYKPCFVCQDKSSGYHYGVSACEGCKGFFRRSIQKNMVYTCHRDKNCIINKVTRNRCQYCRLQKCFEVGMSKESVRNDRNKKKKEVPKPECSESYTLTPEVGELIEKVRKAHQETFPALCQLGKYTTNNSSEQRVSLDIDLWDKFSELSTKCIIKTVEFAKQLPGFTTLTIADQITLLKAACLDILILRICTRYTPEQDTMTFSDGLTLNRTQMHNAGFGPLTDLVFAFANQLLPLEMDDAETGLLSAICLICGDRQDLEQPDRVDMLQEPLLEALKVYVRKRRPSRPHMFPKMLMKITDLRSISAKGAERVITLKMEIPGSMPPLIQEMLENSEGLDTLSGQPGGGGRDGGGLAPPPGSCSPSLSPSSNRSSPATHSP

CCNc1nc(Cl)nc(NC(C)(C)C)n1
active: [8] 4.35 µM
not listed: [9]
inactive: all other assays above

CC(Cl)CN(C)C (stereo not drawn)
inactive: [1] | [2] | [3] | [6]

CCOP(=S)(S)OCC
inactive: [1] | [2] | [3] | [7] | [8]
active: [6] 20.9 µM

N#Cc1c(-c2ccc(Cl)cc2)[nH]c(C(F)(F)F)c1Br
active: [1] 0.796 µM | [6] 0.393 µM | [7] 0.573 µM | [8] 0.585 µM
inactive: all other assays above

OCC(F)(F)OC(F)(F)C(F)(F)OC(F)(F)C(F)(F)OC(F)(F)CO
inactive: [9] | [2] | [3] | [7] | [8]
active: [6] 5.95 µM and 35.3 µM

CCCN(CCC)c1c([N+](=O)[O-])cc(C(C)C)cc1[N+](=O)[O-]
active: [1] 32.1 µM | [6] 20 µM | [8] 1.49 µM
inactive: all other assays above

CCOP(=S)(OCC)SCn1nnc2ccccc2c1=O
active: [7] 28.5 µM | [8] 0.716 µM
inactive: [1] | [3] | [6]

CCCCc1ccc(O)cc1
active: [7] 57.1 µM
inactive: [9] | [2] | [4] | [8]

c1cc2c3c(cccc3c1)CC2
not listed: [2]
inactive: all other assays above

CCOP(=S)(OCC)SCSCC
inactive: [1] | [3] | [6] | [7]
active: [8] 9.51 µM

CCOP(=S)(OCC)SCS(=O)(=O)CC
active: [8] 5.73 µM
inactive: [9] | [2] | [3] | [6] | [7]

CCOP(=S)(OCC)SCSc1ccc(Cl)cc1
active: [1] 7.22 µM | [6] 11.8 µM | [8] 5.52 µM
inactive: [2] | [3] | [7]

CC(Cl)(Cl)C(=O)O
inactive: [1] | [3] | [6] | [7] | [8]

CCOP(=S)(NC(C)C)Oc1ccccc1C(=O)OC(C)C (stereo not drawn)
inactive: [1] | [2] | [3] | [6]
active: [7] 8.99 µM | [8] 0.599 µM

ClC(Cl)c1ccccc1
not listed: [1] | [4] | [7]
inactive: all other assays above

CC(C)CBr
inactive: [9] | [2] | [4] | [7]

CCCCCCCc1ccc(O)cc1
active: [1] 31.5 µM | [3] 37.3 µM | [6] 14.3 µM | [7] 24.3 µM | [8] 11.1 µM
inactive: [9] | [2] | [4] | [5] | [7] | [8]

O=c1[nH]c2ccccc2c(=O)o1
inactive: [9] | [2] | [5] | [7] | [8]

O=C(O)CF
inactive: [9]

CC(C)(C)c1ccc(O)cc1
inactive: [9] | [2] | [3] | [6] | [7]
active: [8] 14.8 µM

COCCOCCO
inactive: [1] | [9] | [3] | [6]

CCCCOCCOP(=O)(OCCOCCCC)OCCOCCCC
active: [7] 58.7 µM
inactive: all other assays above

CC(C)(C)c1ccccc1OP(=O)(Oc1ccccc1)Oc1ccccc1
inactive: [2]
active: [1] 26.2 µM | [3] 31.9 µM | [6] 20 µM | [7] 3.63 µM | [8] 0.156 µM

c1nc[nH]n1
not listed: [2] | [4] | [5]
inactive: all other assays above

CCCCC(CC)COP(=O)(Oc1ccccc1)Oc1ccccc1 (stereo not drawn)
active: [1] 20 µM | [6] 7.38 µM | [7] 5.22 µM | [8] 0.296 µM
inactive: [3] | [4]

Cc1ccc(O)cc1C
not listed: [5] | [8] | [9]
inactive: all other assays above

Clc1ccc(Oc2ccccc2)cc1
inactive: [9] | [2] | [4] | [7] | [8]
